In the library only some 17% were active in any assay of this set; here they are far more common.
TDP1 cell noCPT – qHTS for Inhibitors of human tyrosyl-DNA phosphodiesterase 1 (TDP1): qHTS in cells in absence of CPT; DT40 Tdp1-/- hTDP1 cells, no CPT, ATP luminescence, 48 h; Potency, µM (top dose mostly 46.2 µM), without a hit: at the top dose activity change, negative = growth inhibition, usual class: inhibitors; actives 15% (n = 420,000); AID 686978, 2013; also: % is scaled to controls: 0 for no effect and ±100 for the full control effect; nearly all actives have a fitted effect of over 55% in size
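DT40 Tdp1-/-;hTDP1 cells, no CPT (DMSO vehicle only), 400 cells/well; compounds pin-transferred; ≥48 hr, 37 °C; CellTiter-Glo 30 min RT dark, luminescence read.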
TDP1 block – blocks human tyrosyl-DNA phosphodiesterase 1; recombinant TDP1, AlphaScreen DNA substrate cleavage; Potency, µM (highest dose often 130 µM), for inactives: at the top dose activity change, negative = inhibition, actives largely listed as inhibitors; actives 0.28% (n = 350,000); AID 485290; also: % is scaled to controls: 0 for no effect and ±100 for the full control effect; nearly all actives have a fitted effect of over 40% in size
Target sequence (Q9NUW8 whole entry, looked up): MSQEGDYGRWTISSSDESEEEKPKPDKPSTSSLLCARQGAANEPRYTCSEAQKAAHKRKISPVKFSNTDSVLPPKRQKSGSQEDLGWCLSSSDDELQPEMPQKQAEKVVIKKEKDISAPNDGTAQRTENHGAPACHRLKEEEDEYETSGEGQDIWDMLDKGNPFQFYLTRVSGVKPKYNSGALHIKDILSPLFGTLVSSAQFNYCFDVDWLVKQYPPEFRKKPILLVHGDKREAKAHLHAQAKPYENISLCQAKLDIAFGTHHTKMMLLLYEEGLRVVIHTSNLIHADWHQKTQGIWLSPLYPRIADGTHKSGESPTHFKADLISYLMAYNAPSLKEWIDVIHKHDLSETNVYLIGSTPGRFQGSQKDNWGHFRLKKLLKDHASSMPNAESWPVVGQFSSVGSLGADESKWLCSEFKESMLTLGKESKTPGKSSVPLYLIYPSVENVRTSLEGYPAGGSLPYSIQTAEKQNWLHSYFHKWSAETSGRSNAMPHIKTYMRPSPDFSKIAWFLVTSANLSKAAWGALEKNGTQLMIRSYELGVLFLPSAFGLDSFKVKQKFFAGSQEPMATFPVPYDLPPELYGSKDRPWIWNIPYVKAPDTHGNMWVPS
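Compounds were preincubated with Tdp1 (1 nM final) for 15 min at room temperature before substrate (15 nM final) started a 5 min reaction; beads (10 ug/ml final) were then added for 10 min before AlphaScreen detection.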
DT40 TDP1 CPT – DT40-hTDP1 cell growth loss with CPT. AID 686979. actives 12% (n = 420,000). chicken DT40 Tdp1-/-;hTDP1 cells + 20 nM CPT, ATP luminescence, 48 h. Potency, µM (highest dose often 46.2 µM), for the others: at the highest dose activity change, negative = growth inhibition, actives largely listed as inhibitors; also: % is scaled to controls: 0 for no effect and ±100 for the full control effect; nearly all actives have a fitted effect of over 55% in size
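Chicken DT40 Tdp1-/- cells stably complemented with human TDP1 were seeded at 400 cells/well in medium containing 20 nM camptothecin, exposed to pin-transferred compounds, and grown at 37 °C for at least 48 hr. Viability was read as ATP luminescence.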
ClpP mod – qHTS Assay for Activators of ClpP; purified B. subtilis ClpP, FRET peptide cleavage, 20 min; Potency, µM (highest dose often 57.5 µM), for inactives: at the top dose activity change, negative = active; actives 1.9% (n = 340,000); active = well fitted falling curve with a large enough effect; inconclusive = small, poorly fitted or top-dose-only effect; inactive = no such curve, though single readings can be large or run the other way; also: the source files actives as falling curves though it sought activators and does not explain the sign; nearly all actives have a fitted effect of over 65% in size
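FRET quenching reversal measured ClpP activation: 10 microg/mL B. subtilis ClpP at pH 8 with the FRET-FV decapeptide, read at 430 nm after 320 nm excitation. The 20-min minus 0-min signal was scaled between DMSO/no-enzyme wells and ADEP (5.8 microM final).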
An asterisk follows results filed as active; [ ] = remark or other dose. Unless noted, calls follow the shape of the dose curve; as a rule, active = well fitted curve in the direction sought with a large enough effect; inconclusive = small, poorly fitted or top-dose-only effect, or another doubt; inactive = no such curve, though single readings can be large; an effect the other way counts as inactive or inconclusive. Potency is read from the fitted curve at half-maximal effect.

How did COc1c(C)cc(C(=O)C2CCCN(Cc3ccccn3)C2)cc1C (configuration not stated) do in these assays?
TDP1 cell noCPT: 18.4µM*; TDP1 block: 5.1%; DT40 TDP1 CPT: inconclusive

What do the screens show for `CCOP(=O)(OCC)c1cccc(P(=O)(c2ccccc2)c2ccccc2)c1O`?
TDP1 cell noCPT: inconclusive; DT40 TDP1 CPT: -120.4%

Results for COC(=O)C1=C(c2cccc(OCc3ccccc3)c2)C[C@@H]2CC[C@H]1N2C(=O)NCCc1ccc(F)cc1 ?
TDP1 cell noCPT: 16.4µM*; TDP1 block: 1.1%; DT40 TDP1 CPT: inconclusive; ClpP mod: 1.0%

Results for CC(N)(COP(=O)(O)Oc1ccccc1)C(=O)O (configuration not stated) ?
TDP1 cell noCPT: -5.3%; TDP1 block: 4.9%; DT40 TDP1 CPT: -19.3%

How did CCCCCc1cc(O)c2c(c1)OC(C)(C)[C@@H]1CCC(C)=C[C@@H]21 do in these assays?
TDP1 cell noCPT: inconclusive; DT40 TDP1 CPT: 21.1µM*

Results for CN1C[C@H](C(=O)N[C@]2(C)O[C@@]3(O)[C@H]4CCCN4C(=O)[C@H](Cc4ccccc4)N3C2=O)C[C@H]2c3cccc4[nH]cc(c34)C[C@@H]21 ?
TDP1 cell noCPT: inconclusive; TDP1 block: 17.9%; DT40 TDP1 CPT: inconclusive

What do the screens show for `CN1CCN(c2ccc(NC(=O)Oc3ccccc3)cc2)CC1`?
TDP1 cell noCPT: -6.6%; TDP1 block: 6.6%; DT40 TDP1 CPT: -1.6%; ClpP mod: -5.6%

How did Cc1c(N=Cc2c(O)n(CCc3ccc(F)cc3)c(=O)[nH]c2=O)c(=O)n(-c2ccccc2)n1C do in these assays?
TDP1 cell noCPT: -14.9%; TDP1 block: 1.1%; DT40 TDP1 CPT: inconclusive; ClpP mod: 0.1%

Results for CCOC(=O)c1cccc(NC(=O)c2cnc(N3CCCCC3)c3ccccc23)c1 ?
TDP1 cell noCPT: 23.1µM*; TDP1 block: 5.5%; DT40 TDP1 CPT: 18.4µM*; ClpP mod: 28.2µM*

What do the screens show for `CCOC(=O)c1ncn2c1CN(C)C(=O)c1c(I)cccc1-2`?
TDP1 cell noCPT: -9.4%; DT40 TDP1 CPT: -4.5%

What do the screens show for `CCOC(=O)c1cc(-c2ccccc2)n(CCCC(=O)Nc2ccc(C)c(C)c2)c1C`?
TDP1 cell noCPT: 3.66µM*; TDP1 block: 7.6%; DT40 TDP1 CPT: 16.4µM*; ClpP mod: -17.1%

How did COc1cc(C(C)=O)ccc1OCc1cc(C(=O)N(C)CCC2CCCCO2)no1 (configuration not stated) do in these assays?
TDP1 cell noCPT: inconclusive; TDP1 block: 3.8%; DT40 TDP1 CPT: -24.0%; ClpP mod: -5.1%

What do the screens show for `O=C(NC(O)C(Cl)(Cl)Cl)NC(O)C(Cl)(Cl)Cl` (configuration not stated)?
TDP1 cell noCPT: -16.8%; TDP1 block: 2.2%; DT40 TDP1 CPT: 7.4%

What do the screens show for `COc1cc2c(cc1OC)-c1c(OC)c(OC)cc3c1[C@H](C2)N(C)CC3`?
TDP1 cell noCPT: 16.4µM*; TDP1 block: -2.6%; DT40 TDP1 CPT: inconclusive; ClpP mod: 4.1%

Results for COc1ccc2cc1Oc1ccc(cc1)C[C@H]1c3cc(c(OC)cc3CCN1C)Oc1c(OC)c(OC)cc3c1[C@@H](C2)N(C)CC3 ?
TDP1 cell noCPT: 23.1µM*; TDP1 block: 3.7%; DT40 TDP1 CPT: inconclusive; ClpP mod: -3.2%

Results for CSc1ccc(C(=O)C2CCCN(Cc3cccnc3)C2)cc1 (configuration not stated) ?
TDP1 cell noCPT: inconclusive; TDP1 block: 2.7%; DT40 TDP1 CPT: inconclusive

What do the screens show for `O=C(c1cccc(C(F)(F)F)c1)C1CCCN(Cc2ncc[nH]2)C1` (configuration not stated)?
TDP1 cell noCPT: -22.6%; TDP1 block: -2.5%; DT40 TDP1 CPT: inconclusive

Results for COc1cc(OC)c(OC)cc1C=O ?
TDP1 cell noCPT: inconclusive; TDP1 block: 0.5%; DT40 TDP1 CPT: 6.8%; ClpP mod: -6.3%

How did CC(C)C[C@H]1C(=O)N2CCC[C@H]2[C@]2(O)O[C@](NC(=O)[C@@H]3C=C4c5cccc6[nH]cc(c56)C[C@H]4N(C)C3)(C(C)C)C(=O)N12 do in these assays?
TDP1 cell noCPT: 16.4µM*; DT40 TDP1 CPT: 20.6µM*; ClpP mod: 4.4%

How did O=c1oc(Cl)c(Cl)c2ccccc12 do in these assays?
TDP1 cell noCPT: 2.91µM*; TDP1 block: 3.3%[56.1 µM]; DT40 TDP1 CPT: 3.26µM*; ClpP mod: 0.6%

Results for COc1cc(C(=O)OC2C[C@H]3CC[C@@H](C2)N3C)ccc1O (some centres not stated) ?
TDP1 cell noCPT: 1.7%; TDP1 block: 7.4%[56.1 µM]; DT40 TDP1 CPT: 33.4%

What do the screens show for `CCN(CC)CCO[C@H]1CC[C@@]2(C)C(=CC[C@@H]3[C@H]2CC[C@]2(C)C(=O)CC[C@H]32)C1`?
TDP1 cell noCPT: 2.37µM*; TDP1 block: 9.0%[56.1 µM]; DT40 TDP1 CPT: 2.37µM*

How did C[C@@H]1O[C@@H](O[C@H]2C[C@@H](O)[C@]3(CO)[C@H]4[C@H](O)C[C@]5(C)[C@@H]([C@@H]6COC(=O)C6)CC[C@]5(O)[C@@H]4CC[C@]3(O)C2)[C@H](O)[C@H](O)[C@H]1O do in these assays?
TDP1 block: -9.9%[56.1 µM]

Results for CC(N)Cc1cn(Cc2ccccc2)c2ccccc12 (configuration not stated) ?
TDP1 cell noCPT: 20.6µM*; DT40 TDP1 CPT: inconclusive; ClpP mod: -2.8%

How did CCOC(=O)c1oc2ccc(S(=O)(=O)n3nc(-c4ccc(Cl)cc4)cc3N)cc2c1C do in these assays?
TDP1 cell noCPT: 11.6µM*; TDP1 block: 5.2%; DT40 TDP1 CPT: 23.1µM*; ClpP mod: -0.5%

Results for [CH3][Hg][Cl] ?
TDP1 block: 8.7%

What do the screens show for `CCN(CC)CCO[C@H]1CC[C@@]2(C)C(=CC[C@@H]3[C@@H]2CC[C@]2(C)C(=O)CC[C@@H]32)C1`?
TDP1 cell noCPT: 2.66µM*; DT40 TDP1 CPT: 23.7µM*

What do the screens show for `COc1ccc(CNC(=O)Cn2c(SCC(=O)Nc3ccc(C)c(C)c3)nc3ccccc32)cc1`?
TDP1 cell noCPT: 4.61µM*; TDP1 block: 3.8%; DT40 TDP1 CPT: inconclusive; ClpP mod: -2.3%

Results for Cn1c(-c2ccccc2)c(P(=S)(c2ccccc2)c2ccccc2)c2ccccc21 ?
TDP1 block: 0.3%

How did COC(=O)C1=C(c2ccc(-c3ccccc3)c(F)c2)C[C@@H]2CC[C@H]1N2C(=O)NCCOc1ccccc1 do in these assays?
TDP1 cell noCPT: 20.6µM*; TDP1 block: 0.4%; DT40 TDP1 CPT: 20.6µM*; ClpP mod: -13.1%

Assay outcomes from PubChem.
